pPAFAH FP inh: inhibitors of human plasma PAF acetylhydrolase (pPAFAH) | Q13093 | recombinant pPAFAH, FP-rhodamine probe fluorescence polarization | inhibition, % at 3.39 µM | actives 1.5% (n = 330,000) | AID 463082;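 active means inhibition above the mean inhibition across the screen plus 3 SD, cut at about 25% in these data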;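 further: inhibitors block binding of the rhodamine activity-based probe so polarization drops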
PAFAH1B2 FP inh: PAFAH1B2 (human) inhibition. P68402. recombinant PAFAH1B2, FP-rhodamine activity probe, fluorescence polarization. AID 492953. actives 1.2% (n = 340,000). inhibition, % at 3.39 µM;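 active means inhibition above the mean of all tested compounds plus 3 SD, cut at about 24% in these data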
Target sequence (P68402 whole entry, looked up): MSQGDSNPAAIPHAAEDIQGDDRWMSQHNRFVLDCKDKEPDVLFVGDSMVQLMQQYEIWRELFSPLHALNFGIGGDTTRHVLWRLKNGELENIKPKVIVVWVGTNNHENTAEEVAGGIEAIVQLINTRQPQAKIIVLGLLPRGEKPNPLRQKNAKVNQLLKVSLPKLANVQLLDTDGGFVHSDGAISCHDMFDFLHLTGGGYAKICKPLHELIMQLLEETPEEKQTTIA
DAGLB inh: diacylglycerol lipase beta (human) inhibition; Q8NCG7; HEK293T DAGLB membrane lysate, EnzChek fluorogenic substrate; inhibition, % at 5.17 µM; actives 0.059% (n = 340,000); AID 504411; in the data active means inhibition above about 34%
PAFAH2 inh: inhibitors of human PAFAH2. recombinant PAFAH2, FP-rhodamine activity probe, fluorescence polarization. inhibition, % at 3.39 µM. actives 0.99% (n = 340,000);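 active means inhibition above the mean over all tested compounds plus 3 SD, cut at about 30% in these data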;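 further: inhibitors block probe labeling of enzyme so polarization drops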
PAFAH1B3 FP inh: PAFAH1B3 (human) inhibition; Q15102; recombinant PAFAH1B3, FP-rhodamine probe, fluorescence polarization; inhibition, % at 3.39 µM; actives 0.28% (n = 340,000);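 active means inhibition above the screen-wide average of all tested compounds plus 3 SD, cut at about 25% in these data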
HTRA1 inhibitor: inhibitors of human serine peptidase HTRA1; Q92743; recombinant HTRA1, FP-rhodamine activity-based probe, fluorescence polarization; inhibition, % at 5.96 µM; actives 0.5% (n = 340,000); in the data active means inhibition above about 36%
Target sequence (Q92743 whole entry, looked up): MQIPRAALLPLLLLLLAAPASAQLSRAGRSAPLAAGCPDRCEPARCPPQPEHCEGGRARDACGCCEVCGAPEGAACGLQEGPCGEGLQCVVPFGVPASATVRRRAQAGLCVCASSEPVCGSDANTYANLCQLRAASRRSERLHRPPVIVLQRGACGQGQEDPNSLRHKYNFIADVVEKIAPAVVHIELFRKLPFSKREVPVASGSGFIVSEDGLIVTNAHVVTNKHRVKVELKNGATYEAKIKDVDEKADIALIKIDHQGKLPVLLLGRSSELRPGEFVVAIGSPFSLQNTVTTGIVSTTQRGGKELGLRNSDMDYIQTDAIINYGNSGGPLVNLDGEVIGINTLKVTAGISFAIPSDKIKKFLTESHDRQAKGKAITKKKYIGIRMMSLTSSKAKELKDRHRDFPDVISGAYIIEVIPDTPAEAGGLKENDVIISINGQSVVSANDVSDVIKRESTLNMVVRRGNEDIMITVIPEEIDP
HTRA1 conf: confirmation of human HTRA1 inhibitors | actives 66% (n = 1,600) | shares compounds with HTRA1 inhibitor | AID 540248 | inhibition, % at 5.96 µM | recombinant HTRA1, FP-rhodamine activity-based probe, fluorescence polarization;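 active means mean inhibition over three repeats above a set limit taken from the earlier primary screen, cut at about 37% in these data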;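 further: inhibitors block probe binding so polarization drops and inhibition rises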
Large screens that a line does not name were inactive (follow-up assays come after a bar, where shown). Sampled rows, rich in hits. Any-hit rate of the full collection: about 2.8%.

O=C(/C=C/c1ccccc1Cl)c1ccccc(=O)c1O	HTRA1 inhibitor 44 | HTRA1 conf 46
COc1c(O)c(O)c2oc(-c3ccccc3)cc(=O)c2c1OC	HTRA1 inhibitor 46.0 | HTRA1 conf 60.5
Oc1c(Br)cc(Br)c2cccnc12	HTRA1 inhibitor 57.6 (no result: pPAFAH FP inh) | HTRA1 conf 59.3
CN(C)c1cc2c(c(N(C)C)c1)C(=O)c1ccccc1C2=O	HTRA1 inhibitor 41.2 | HTRA1 conf 49.6
O=C1c2cccc3cccc(c23)C(=O)N1c1nccs1	none
Cc1ccc(-n2c(C)cc(=O)cc2C)c(C)c1	none
CC(C)C[C@H](N)c1nnc(SCc2ccc(Cl)cc2)o1	none
CN(C)c1ccnc2c[cH-]cc12.[Fe].c1ccc(-[c-]2[c-](-c3ccccc3)[c-](-c3ccccc3)[c-](-c3ccccc3)[c-]2-c2ccccc2)cc1 (stereo not given)	HTRA1 inhibitor 37 | HTRA1 conf 57
Cc1ccc(C(=O)OCC(=O)Nc2ccc(C)c(S(=O)(=O)N3CCCCC3)c2)o1	none (no result: pPAFAH FP inh, PAFAH1B2 FP inh, PAFAH2 inh, PAFAH1B3 FP inh)
Cc1ccc(C(=O)N2CCN(S(=O)(=O)c3ccccc3)CC2)s1	none
COc1cc(NC(=O)Cc2ccc(S(=O)(=O)N3CCOCC3)s2)c(OC)cc1Cl	none
O=C(COC(=O)c1c2c(nc3ccccc13)/C(=C\c1ccco1)CC2)NC1CCCC1	HTRA1 inhibitor 58 (no result: pPAFAH FP inh) | HTRA1 conf inactive
Cc1[nH]nc2c1C(c1ccc(F)cc1)C(C#N)=C(N)O2 (stereo not given)	none
CCCCC(=O)Nc1nc(C)c(-c2csc(Nc3cc(OC)ccc3OC)n2)s1	HTRA1 inhibitor 38.9 | HTRA1 conf inactive
Cc1cc(N)ccc1-n1c(C)ccc1C	pPAFAH FP inh 33, HTRA1 inhibitor 102 | HTRA1 conf inactive
CCCC[n+]1ccn(C2=C([O-])c3ccccc3C(=O)/C2=N\S(=O)(=O)c2ccc(Br)cc2)c1	none
Cc1c(C(=O)N2CCCCC2)c(S(=O)(=O)N2CCN(c3ccc(F)cc3)CC2)c(C)n1C	none
C[C@H](NC(=O)c1ccco1)C(=O)Nc1cc(S(=O)(=O)N2CCCC2)ccc1OCC(F)(F)F	none
O=c1cc(-c2ccc(O)c(O)c2)oc2cc(O)cc(O)c12	PAFAH1B2 FP inh 34, PAFAH1B3 FP inh 39, HTRA1 inhibitor 50 | HTRA1 conf 67
Cc1cc(C)c(S(=O)(=O)NCc2ccc3c(c2)cc(C)n3C)c(C)c1	HTRA1 inhibitor 60 | HTRA1 conf inactive
O=c1[nH]c2ccc(Cl)cc2c(-c2ccccc2)c1SC(=S)N1CCOCC1	HTRA1 inhibitor 42.5 | HTRA1 conf inactive
Oc1ccccc1N=Nc1ccccc1O	HTRA1 inhibitor 66 (no result: pPAFAH FP inh) | HTRA1 conf 59
CC(C)CCCCCCCCCCCCC(=O)NCC(=O)NC1C(C)OC(Nc2ncnc3nc[nH]c23)C(O)C1O (stereo not given)	none (no result: pPAFAH FP inh)
Nc1nc(Sc2ccc([N+](=O)[O-])c3nonc23)c2[nH]cnc2n1	PAFAH2 inh 30, PAFAH1B3 FP inh 38, HTRA1 inhibitor 59 (no result: pPAFAH FP inh) | HTRA1 conf 71
O=C(Nc1ccc(F)cc1)Nc1nnc(Cc2ccccc2F)s1	none
COc1ccc(C(=O)N/C(=C\c2ccccc2)C(=O)Nc2ccccc2C(=O)O)cc1	none
Cc1oc2c(O)c(O)ccc2c(=O)c1-c1ccccc1	HTRA1 inhibitor 51.8 | HTRA1 conf 40.9
CC(=O)c1ccccc1NC(=O)COC(=O)CSCC(=O)Nc1cc(C)on1	none
Cc1[nH]c2c(C)cccc2c1CCNC(=O)c1ccc2c(c1[N+](=O)[O-])C(=O)c1ccccc1C2=O	PAFAH1B3 FP inh 40.0, HTRA1 inhibitor 41.7 | HTRA1 conf 43.5
O=C(NCCS(=O)(=O)N1CCN(c2ccccc2)CC1)c1cccs1	none
CC(C)N=c1scc(-c2cccs2)n1/N=C/c1ccc(O)c(O)c1O	pPAFAH FP inh 68.4, HTRA1 inhibitor 57.0 | HTRA1 conf 65.5
CCOc1ccc(N2C(=O)C(=O)/C(=C(/O)c3ccccc3)C2c2ccccc2[N+](=O)[O-])cc1 (stereo not given)	none
CCOc1ccc2c(ccc(/C=C/c3cc(C)c4cccnc4c3O)[n+]2C)c1	HTRA1 inhibitor 63.5 (no result: pPAFAH FP inh) | HTRA1 conf 89.5
COc1cccc(/C=N/NC(=O)c2nc(-c3ccccc3)cc(-c3ccccc3)n2)c1O	HTRA1 inhibitor 42.9 | HTRA1 conf 57.4
O=C(N/N=C/c1cc(Br)cc(Cl)c1O)c1ccc2c(c1)OCO2	HTRA1 inhibitor 42 | HTRA1 conf inactive
CCCCC(=O)Nc1ccc(N2CCN(C(=O)CC)CC2)cc1	none
C(=N\Nc1nc2ccccc2[nH]1)/c1c[nH]c2ccccc12	HTRA1 inhibitor 38.1 | HTRA1 conf inactive
Nc1c(Cl)ncnc1N/N=C/c1ccc2ccccc2n1	HTRA1 inhibitor 79.4 | HTRA1 conf 72.0
O=C(COC(=O)c1ccc(Cl)nc1)Nc1ccc2ccccc2c1	none (no result: pPAFAH FP inh)
CCOC(=O)Cc1csc(NC(=O)c2ccc3ncsc3c2)n1	none
CCC(=O)NC(c1ccccc1OC)c1ccc2cccnc2c1O (stereo not given)	HTRA1 inhibitor 41 | HTRA1 conf 43
COc1ccc(N/N=C(/N=Nc2nc(C)cc(=O)[nH]2)c2ccccc2)cc1	HTRA1 inhibitor 71 | HTRA1 conf 76
COC(=O)C(Cc1ccc(O)cc1)NC(=O)C1CCN(S(=O)(=O)c2ccc(C)cc2)CC1 (stereo not given)	none
CCCC(=O)NC(c1ccccc1)c1ccc2cccnc2c1O (stereo not given)	HTRA1 inhibitor 47 | HTRA1 conf 45
COc1cc(/C=N/NC(=O)c2ccc(-c3ccccc3)cc2)cc(OC)c1OC	none
NNC(=O)c1oc2nc(-c3ccccc3)cc(-c3ccccc3)c2c1N	HTRA1 inhibitor 47 | HTRA1 conf inactive
Cc1cccc2sc(NNC(=O)c3ccc(S(=O)(=O)N4CCCC(C)C4)cc3)nc12 (stereo not given)	HTRA1 inhibitor 45 | HTRA1 conf 41
O=Cc1ccccc1OCCOc1ccc([N+](=O)[O-])cc1	none
Cc1noc(C)c1S(=O)(=O)Nc1ccc2c(c1)C(=O)N([C@@H](C)CO)C[C@H](C)[C@@H](CN(C)Cc1ccc(C(F)(F)F)cc1)OCCCC[C@H](C)O2	none (no result: pPAFAH FP inh, PAFAH1B2 FP inh, PAFAH2 inh, PAFAH1B3 FP inh)
CN=c1scc(-c2ccco2)n1/N=C/c1ccc(O)c(O)c1	HTRA1 inhibitor 74 (no result: pPAFAH FP inh) | HTRA1 conf 73
CCCCCCCCCCCCCCCC(O)C[N+](C)(C)CCO (stereo not given)	HTRA1 inhibitor active (no result: pPAFAH FP inh) | HTRA1 conf 66
N=C(N)c1ccc(N=Nc2c(O)ccc3c2[nH]c2ccccc23)cc1	PAFAH1B2 FP inh 31, HTRA1 inhibitor 85 (no result: pPAFAH FP inh) | HTRA1 conf 61
Cc1cccc2c(N=Nc3ccc(S(=O)(=O)Nc4cccc(Cl)c4)cc3[N+](=O)[O-])c(O)[nH]c12	pPAFAH FP inh 28, PAFAH1B2 FP inh 26, HTRA1 inhibitor 37 | HTRA1 conf inactive
CC(=O)NC(c1ccc(C(C)C)cc1)c1ccc2cccnc2c1O (stereo not given)	HTRA1 inhibitor 66 | HTRA1 conf 75

Source: PubChem BioAssay
